# Assay outcomes (PubChem BioAssay)
# TSHR antagonist – blocks TSH signaling through the human TSH receptor; P16473; TSHR-expressing cells, TSH-stimulated cAMP HTRF, 2 h; stronger effect = lower value; activity change, negative = inhibition, % at 11.5 µM; 330,000 tested, 0.2% active;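 active means activity change below a set negative limit, meaning inhibition stronger than a set level, cut at about -70% in these data; inconclusive means activity change between two set negative limits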; further: on the % scale 0 is the no-effect control and ±100 the full control effect
#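 Antagonism was scored as loss of TSH-driven cAMP in TSHR cells, stimulated with 4nM TSH (EC80) for 2 hours at 37 deg C and detected by homogeneous HTRF competition immunoassay.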
# p53 reactivation – re-activators of mutant p53. H1299 p53-A138V BP100-luciferase reporter, luminescence, 24 h. Potency, µM (top dose mostly 92.2 µM), inactives show top-dose activity change, positive = activation, actives largely listed as activators. 320,000 tested, 0.063% active; active means well fitted activation curve with a large enough effect; inconclusive means small, poorly fitted or top-dose-only effect; inactive means no such curve, though single readings can be large or run the other way; further: potency means the concentration at half of the fitted maximal effect; % of control where 0% means no effect; nearly all actives have a fitted effect of over 45% in size
#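 p53-null H1299 cells stably carrying temperature-sensitive p53-A138V and a BP100-luciferase reporter were pinned with compounds (4-point, 1:5 series) and held 24 hrs at 37 deg C. Luminescence was read 10 min after detection reagent.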
# pAkt inh – blocks phosphorylation of Akt; Neuro2A IGF-stimulated pAkt S473 HTRF, 20 min; stronger effect = lower value; activity change, % for hits at 50 µM; 360,000 tested, 0.32% active; in the data active means activity change below about -80%; inconclusive means mostly about -51% to -80%; further: on the % scale 0 is the no-effect control and ±100 the full control effect
#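 Single-point screen (50 µM final compound) in Neuro2A cells stimulated 20 min with 6 nM IGF at 37 deg C. After lysis, Ser473-phosphorylated Akt read by HTRF (ex 330 nm, em 615/665 nm) as the 665/615 ratio.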
# Rango release inh – inhibitors of RanGTP-induced Rango-importin beta complex dissociation | O95149+P62826 | Biochemical FRET Rango-importin beta, RanGTP-induced dissociation | Potency, µM (series often up to 46.1 µM), without a hit: at the top dose activity change, negative = inhibition | 340,000 tested, 0.071% active | AID 540253; further: potency means the concentration at half of the fitted maximal effect; % of control where 0% means no effect; nearly all actives have a fitted effect of over 45% in size
#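 Compounds sat 5 min at room temperature with 0.1 uM Rango biosensor plus 0.25 uM importin beta, then FRET pre-read. RanGTP-RCC1 (0.6 uM Ran, 2mM GTP, 0.2 uM RCC1) added for 45 min, and the CFP/YFP post-read measured blocked complex dissociation.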
# Rango-impB inh – inhibitors of Rango-importin beta complex formation; Potency, µM (series often up to 92.2 µM), inactives show top-dose inhibition of complex formation; AID 540263; Rango CFP/YFP FRET sensor + importin beta, 45 min; 340,000 tested, 0.031% active;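 further: potency means the concentration at half of the fitted maximal effect; 0% = DMSO wells and 100% = buffer wells lacking importin beta; nearly all actives have a fitted effect of over 15% in size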
#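 FRET biosensor (snurportin 1 IBB flanked by EYFP and cerulean), 50 nM, with compound 5 min, then 0.125 microM importin beta in PBS, 1 mM DTT, 0.02% Tween-20, 0.1% BSA. CFP/YFP ratio read after 45 min at room temperature; pre-read flags interference.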
# * hit, by the source's call; i = inactive; ? = inconclusive; nt = no result shown. Only some compounds are listed: those with a hit (about 0.62% of all), similar ones and a draw of the others. Unless noted, the call rests on the fitted dose curve.
SMILES,TSHR antagonist,p53 reactivation,pAkt inh,Rango release inh,Rango-impB inh
CN(C)c1ccc(NC(=S)c2ccc3ccccc3n2)cc1,-91*,23%,i,-12%,2%
O=C(NCCC1=CCCCC1)C(=O)NCC1OCCCN1S(=O)(=O)c1ccccc1 (configuration not stated),-90*,-4%,i,10%,-4%
CCOC(=O)CNC(=O)CSc1nc(-c2ccc(OC)cc2)ns1,-12,0%,i,0%,?
CCC(C)Sc1cc(-c2nc3ccc(C)cn3c2NCc2ccccc2)ccc1OC (configuration not stated),nt,nt,i,15µM*,?
CCSc1nnc(NC(=O)c2ccco2)s1,-3,30%,-112%*,0%,0%
CCc1nc(-c2ccc(-c3ccc(OC)cc3)nc2OC)no1,-21,10%,i,?,-5%
Cn1c(CN2CCCC2)nc2cc(NC(=O)COc3ccccc3)ccc21,-2,-1%,-106%*,6%,2%
Cn1c(=O)c([N+](=O)[O-])c(Cl)c2ccccc21,-83*,-14%,i,31%,0%
O=C(CSc1nnc(Cc2ccccc2)n1Cc1ccccc1)NCc1ccco1,21,2%,i,0%,-2%
CS(=O)(=O)Nc1ccccc1C(=O)NC1CC2CCC1C2 (configuration not stated),4,-8%,i,9%,-2%
CC(C(=O)N1CCCCC1)n1sc2ccccc2c1=O (configuration not stated),3,11µM*,i,1%,-2%
CCOc1ccc(N2C(=O)CC(NCC3CCCO3)C2=O)cc1 (configuration not stated),18,4%,i,11%,2%
Cc1ccnc2nc(C(=O)Nc3ccc(N4CCOCC4)cc3)nn12,6,14%,-103%*,24%,-4%
COc1ccc(CCNC(=O)CCn2cccc2)cc1OC,0,-2%,-101%*,1%,-4%
Cc1cccc(NC(=O)COC(=O)c2ccc3c(c2)OCO3)c1C,-3,20%,i,20%,2%
CC(=O)Oc1cccc(N2C(=O)c3ccc(C(=O)O)cc3C2=O)c1,-1,-4%,i,0%,-7%
Cc1nc2nc(Cc3ccccc3)[nH]n2c(=O)c1Cl,8,-1%,-114%*,27%,0%
O=C(NCc1ccco1)/C(=C/c1cccc(C(F)(F)F)c1)c1nc2ccccc2[nH]1,5,9%,i,?,?
Nc1ccccc1-c1n[nH]c(=S)s1,-5,7%,i,15µM*,?
CCC(C)(C)NC(=O)c1ccc2c(c1)N(CC(=O)OC)C(=O)C(C)(C)O2,6,17%,i,11%,3%
CN1CCN(NC(=O)c2ccc(Cl)c([N+](=O)[O-])c2)CC1,6,8%,-112%*,6%,0%
COc1ccccc1C(=O)NCc1ccccc1,4,4%,-106%*,9%,2%
NS(=O)(=O)c1ccc(NC(=O)CN2C(=O)CCC2=O)cc1,11,3%,i,-1%,-3%
C[C@@H]1CN([C@@H](C)CO)C(=O)CCCn2nncc2CO[C@@H]1CN(C)C(=O)OCc1ccccc1,nt,nt,i,nt,nt
Cc1nc2nc(Cc3ccccc3)[nH]n2c(=O)c1Cc1ccccc1,3,3%,i,-4%,-1%
SMILES,TSHR antagonist,p53 reactivation,pAkt inh,Rango release inh,Rango-impB inh
Cc1cccc(C)c1NC(=O)COc1ccc2c(C)c(Cc3ccccc3)c(=O)oc2c1,-11,-3%,i,2%,2%
COc1ccccc1C(=O)NCc1ccncc1,-8,25%,i,6%,1%
COC(=O)c1cc(Br)ccc1NC(=O)Nc1ccc(C)cc1,nt,nt,-115%*,18%,7%
O=c1[nH]c(C2CCN(S(=O)(=O)c3cccc(Cl)c3)CC2)nc2c1nnn2Cc1ccccc1,-103*,4%,i,-13%,0%
Cc1cc2nc(-c3ccc(SCC(=O)Nc4ccc(S(=O)(=O)NC5CC5)cc4)nc3)[nH]c2cc1C,-14,2.8µM*,i,-12%,?
Cc1ccc(S(=O)(=O)N(Cc2ccccc2)c2ccccc2C(=O)N2CCCCC2)cc1,-78*,-6%,i,2%,-1%
COCCCn1c(=O)c2sccc2n(Cc2cccc(C)c2)c1=O,-131*,-13%,i,12%,-5%
CN1OC[C@@H]2CN(Cc3cc(Cl)cc(Cl)c3)[C@H](c3cccc(-c4ccc(C#N)cc4)c3)C[C@@H]21,nt,nt,i,nt,nt
COc1cc(/C=C2\C(=N)N3N=C(S(C)(=O)=O)SC3=NC2=O)ccc1OC(=O)c1ccco1,-1,-2%,i,5.8µM*,?
O=C(N/N=C/C(Cl)=C/c1ccccc1)c1cnccn1,-3,?,i,0%,-1%
CC(C)C(=O)Nc1c2c(nc3c1CCC3)CCCC2,0,-2%,i,1%,0%
COc1cc(/C=N\NC(=O)CNC(=O)C2COc3ccccc3O2)ccc1O (configuration not stated),-3,-4%,i,-2%,0%
Cc1csc(SCC(=O)Nc2ccc3[nH]c(=O)[nH]c3c2)n1,9,2%,i,-11%,1%
O=C(NCC12CC3CC(CC(C3)C1)C2)c1nc2ncccn2n1,-4,9%,-119%*,12%,3%
O=C(Nc1nnc(SCc2ccccc2)s1)c1cc2c(s1)CCCC2,-6,6%,?,-8%,-1%
O=c1[nH]c(/C=C/c2ccccn2)nc2ccccc12,3,11µM*,i,26%,-1%
O=C(C1=C(O)C(=O)N(Cc2ccco2)C1c1cccnc1)c1cc2ccccc2o1 (configuration not stated),23,-1%,-82%*,?,-2%
CCC(C)Sc1ccc(-c2nc3ccc(C)cn3c2NCc2ccccc2)cc1OC (configuration not stated),?,16%,i,?,?
COc1ccccc1N(C(C)=O)c1nc(C)cc(C)c1C#N,-1,1%,i,4%,-1%
O=C(N/N=C/c1cccc2ccccc12)c1cccnc1,2,2%,i,1%,2%
CCOc1cc(/C=C2\C(=N)N3N=C(S(=O)(=O)CC)SC3=NC2=O)ccc1OC(=O)c1ccco1,-18,-2%,nt,?,5%
